Source: PubChem BioAssay (NCI)
About 83,000 compounds went through this panel and 20% of them were active in at least one assay; those are over-represented in the sample as a whole.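 The endpoint reported here, percent growth, reads 100 for growth as untreated, 0 for no net growth and -100 for all cells dead.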 Values without a mark were called inactive. Activity calls are given as the source filed them. How the source made its calls: active means growth percent below 10; inactive means the rest.

Tests used:
Experiment in all cases: NCI-60 one-dose screen, 48 h (100 = growth as untreated, 0 = no growth, -100 = all killed)
Conditions in all cases: 10 µM unless noted
[1] = test system: RPMI-8226 leukemia
[2] = test system: OVCAR-8 ovarian
[3] = test system: OVCAR-5 ovarian
[4] = test system: OVCAR-4 ovarian
[5] = test system: SK-OV-3 ovarian
[6] = test system: IGROV1 ovarian
[7] = test system: OVCAR-3 ovarian
[8] = test system: HS 578T breast
[9] = test system: SR leukemia
[10] = test system: NCI/ADR-RES ovarian

Row | Structure (SMILES) | growth [1] | growth [2] | growth [3] | growth [4] | growth [5] | growth [6] | growth [7] | growth [8] | growth [9] | growth [10]
1 | CN1CCN(Cc2ccc(NC(=O)c3[nH]ncc3Nc3ncnc4c3CCC4)cc2)CC1 | -9.23% (active) | 11.9% | -0.195% (active) | 6.83% (active) | 24.5% | 19.2% | -5.87% (active) | 16.1% |  | 
2 | CCCCCCCCCCCCN1CCCC(C)C1 (centres undefined) | 64.1% |  | 88.2% | 68% | 88.3% | 82.4% | 93.3% | 99.8% | -13.9% (active) | 88.2%
3 | C=C1CCC2C3(C)COC(c4ccc(SC)cc4)OC3CCC2(C)C1C/C=C1/C(=O)OCC1O (centres undefined) | 11.6% | 34.9% | 79.1% | 59.1% | 96.3% | 99.2% | 71.4% | 102% |  | 49.8%
4 | COc1ccc(-c2nn(-c3ccccc3)cc2/C=C2\SC(=O)NC2=O)cc1 | 78.7% | 101% | 99.4% | 89.5% | 93.3% | 103% | 110% | 106% |  | 106%
5 | CC(=O)/C(=C/c1cccc(Cl)c1)C(=O)c1ccccc1 | 16.8% | 85.2% | 94.1% | 89.6% | 96.3% | 83% | 96.1% | 94.7% |  | 75.8%
6 | O=S(=O)(Nc1ccc(F)c(Cl)c1)c1ccc(-c2cnc(C3CC3)o2)cc1 | 19.3% | 21.7% | 34.4% | 39.1% | 35.1% | 27.3% | -8.13% (active) | 11.3% |  | -17% (active)
7 | CN1CCN(Cc2ccc(NC(=O)c3[nH]ncc3Nc3ccnc4ccsc34)cc2)CC1 | 19.2% | 21.5% | 18.1% | 12.5% | 34.7% | 24.2% | 22.6% | 54.6% |  | 93.5%
8 | O=C(CCN1CCOCC1)Nc1ccc(Cn2nnc3c2C(=O)c2nnn(Cc4ccc(NC(=O)CCN5CCOCC5)cc4)c2C3=O)cc1 | 5.5% (active) | 45.6% | 110% | -81.4% (active) | 95.4% | -19.8% (active) | -1.65% (active) | 44.9% |  | 109%
9 | CC(C)(C)c1nn(-c2ccccc2)c2c1CC1(CN2Cc2ccc3c(c2)OCO3)C(=O)c2ccccc2C1=O | 85.8% | 89.2% | 105% | 123% | 115% | 96.6% | 123% | 120% |  | 101%
10 | O=C1C=CC(Nc2ccccc2[N+](=O)[O-])C1Nc1ccccc1[N+](=O)[O-] (centres undefined) | -17.4% (active) | 31% | 12.3% | 3.47% (active) | 109% | 86% | -81.3% (active) | 32% |  | -26.8% (active)
11 | COc1ccc2nc3cc(Cl)ccc3c(N3CCN(c4ccnc(N5CCOCC5)n4)CC3)c2c1 | 11.3% | 59.2% | 83.8% | 55.6% | 85.5% | 77.8% | 4.76% (active) | 99.2% |  | 73.2%
12 | COC(=O)[C@H](C(C)C)n1c(=O)c2cc(OC)c(OC)cc2c2cnc3[nH]ccc3c21 | 55% | 65.1% | 39.9% | 85% | 26.5% | 3.08% (active) | 48.8% | 12.6% |  | 56.4%
13 | Cc1ccc2c(c1)C(=O)/C(=C/c1ccc(OCC(=O)c3ccccc3)cc1)O2 | 216% | 106% | 107% | 83.9% | 106% | 75.9% | 106% | 105% |  | 88.1%
14 | Cc1cc2c(cc1C)NC1=C(N2)OC(c2c3ccccc3cc3ccccc23)C1=O (centres undefined) | 30.6% | -27.4% (active) | 13.9% | 75.5% | 52% | 17.4% | 23.3% | 32.5% |  | -41.7% (active)
15 | Cc1nn(-c2nc3ccccc3[nH]2)c2c1C(c1ccc3c(c1)OCO3)CC(=O)N2 (centres undefined) | -18.4% (active) | 36.9% | 105% | 65.1% | 54.9% | 21.3% | -24.3% (active) | 38.2% |  | 50.3%
16 | CC(=O)C1=C(O)C=C2Oc3c(C(=O)/C=C/c4cc(Cl)cc(Cl)c4)c(O)c(C)c(O)c3[C@]2(C)C1=O | -22.1% (active) | -24.3% (active) | 0.163% (active) | 8.73% (active) | -24.4% (active) | -13.8% (active) | -28.6% (active) | -16.6% (active) |  | -40.9% (active)
17 | COc1cnc2c(c1)C(=O)c1c-2n(CCCN2CCN(C)CC2)c(=O)c2cc([N+](=O)[O-])ccc12 | -41.6% (active) | -21.9% (active) | 111% | -81.7% (active) | 86.6% | -55.2% (active) | -84.6% (active) | 94.8% |  | -2.68% (active)
18 | Oc1ccc(Nc2nccc(-c3ccc4ccccc4c3)n2)cc1 | 18.3% | 31.6% | 66.9% | 65.5% | 57.4% | 36.3% | 34.3% | 42.8% |  | 14.7%
19 | Cc1ccc2c(c1)O/C(=C\c1cccc(OCC(=O)c3ccccc3)c1)C2=O | 188% | 91.7% | 109% | 104% | 108% | 95.5% | 118% | 96.6% |  | 101%
20 | O=C(CN1CCN(c2cc3c(cc2F)c(=O)c(C(=O)N/N=C/c2ccccc2)cn3C2CC2)CC1)N/N=C\c1ccccc1 | 39.2% | 73.9% | 98.6% | 89.8% | 124% | 54.4% | 77% | 84.8% |  | 77.1%
21 | CN1Cc2c(cc(CN3CCCCC3)n2C)C(c2ccc(Br)cc2)C1 (centres undefined) | 81.4% | 96.9% | 96.1% | 86.6% | 93.7% | 96.3% | 95.4% | 76.3% |  | 88.1%
22 | CCOC(=O)CC(=O)c1c(C)cc(C)cc1C | 90.3% | 102% | 84.1% | 113% | 105% | 108% | 117% | 91.7% |  | 102%
23 | COc1ccc(C(=O)/C=C/c2c[n+](=O)c3ccc(F)cc3n2[O-])cc1 | 109% | 83.5% | 97.2% | 106% | 106% | 133% | 102% | 102% |  | 101%
24 | CCN(CC)C12CCCCC1(C)C(C#N)(C#N)C(C#N)=C(N)O2 (centres undefined) | 125% | 93.4% | 101% | 100% | 110% | 111% | 98.3% | 120% |  | 101%
25 | CNCc1cccc2c1OCCOCCOCCN(C)S(=O)(=O)c1ccc(cc1)-c1cnc(N)c(n1)C(=O)N2 | 44.6% | 52.9% | 160% | 72.8% | 19.4% | 42.5% | 42.8% | 56.9% |  | 80.1%
26 | COc1ccc(CN(c2ccc(C)cc2)C2OC(=O)c3ccccc32)cc1OC (centres undefined) | 93.9% | 108% | 89.7% | 103% | 118% | 116% | 113% | 102% |  | 96.3%
27 | COc1cc(NCCCCCN=C(N)NC(N)=NC(C)C)c2ncccc2c1 | 37.6% | 23.8% | 71.5% | -16.7% (active) | 83.3% | -13.1% (active) | -39.8% (active) | 64% |  | 99.5%
28 | NC1=CSC2=N/C(=C\c3ccc(Cl)cc3)C(=O)N12 | 39.9% | 72.3% | 105% | 84.1% | 89.3% | 79.2% | 71.6% | 101% |  | 76.1%
29 | NC(N)=Nc1ccc(S(=O)(=O)O)cc1 | 101% | 107% | 99.7% | 95.5% | 96.7% | 121% | 129% | 105% |  | 93.6%
30 | N#Cc1ccc(NC(=O)Nc2ccc(Cc3ccc(NC(=O)Nc4ccc(C#N)cc4)cc3)cc2)cc1 | -2.1% (active) | 38.7% | 69.6% | 15% | 68.6% | 29.6% | 18.8% | 47.9% |  | 52.7%
